Reference: the supplement of paper PMC11732987, “Enantioselective OTUD7B fragment discovery through chemoproteomics screening and high-throughput optimisation” (Communications Chemistry, 2025)

Assays:
Assay in all cases: log2 ratio of Biotin-Ahx-Ub-VS probe labelling (fragment/DMSO); higher = less target engagement (more negative = stronger competition), active = hit call of the paper (q ≤ 0.05, log2 ratio ≤ -1)
Conditions in all cases: compound concentration: 200 uM; treatment time: 3 h
USP34 = USP34 (UniProt Q70CQ2)
Sequence of USP34 (Q70CQ2 whole entry, the tested form may be a part): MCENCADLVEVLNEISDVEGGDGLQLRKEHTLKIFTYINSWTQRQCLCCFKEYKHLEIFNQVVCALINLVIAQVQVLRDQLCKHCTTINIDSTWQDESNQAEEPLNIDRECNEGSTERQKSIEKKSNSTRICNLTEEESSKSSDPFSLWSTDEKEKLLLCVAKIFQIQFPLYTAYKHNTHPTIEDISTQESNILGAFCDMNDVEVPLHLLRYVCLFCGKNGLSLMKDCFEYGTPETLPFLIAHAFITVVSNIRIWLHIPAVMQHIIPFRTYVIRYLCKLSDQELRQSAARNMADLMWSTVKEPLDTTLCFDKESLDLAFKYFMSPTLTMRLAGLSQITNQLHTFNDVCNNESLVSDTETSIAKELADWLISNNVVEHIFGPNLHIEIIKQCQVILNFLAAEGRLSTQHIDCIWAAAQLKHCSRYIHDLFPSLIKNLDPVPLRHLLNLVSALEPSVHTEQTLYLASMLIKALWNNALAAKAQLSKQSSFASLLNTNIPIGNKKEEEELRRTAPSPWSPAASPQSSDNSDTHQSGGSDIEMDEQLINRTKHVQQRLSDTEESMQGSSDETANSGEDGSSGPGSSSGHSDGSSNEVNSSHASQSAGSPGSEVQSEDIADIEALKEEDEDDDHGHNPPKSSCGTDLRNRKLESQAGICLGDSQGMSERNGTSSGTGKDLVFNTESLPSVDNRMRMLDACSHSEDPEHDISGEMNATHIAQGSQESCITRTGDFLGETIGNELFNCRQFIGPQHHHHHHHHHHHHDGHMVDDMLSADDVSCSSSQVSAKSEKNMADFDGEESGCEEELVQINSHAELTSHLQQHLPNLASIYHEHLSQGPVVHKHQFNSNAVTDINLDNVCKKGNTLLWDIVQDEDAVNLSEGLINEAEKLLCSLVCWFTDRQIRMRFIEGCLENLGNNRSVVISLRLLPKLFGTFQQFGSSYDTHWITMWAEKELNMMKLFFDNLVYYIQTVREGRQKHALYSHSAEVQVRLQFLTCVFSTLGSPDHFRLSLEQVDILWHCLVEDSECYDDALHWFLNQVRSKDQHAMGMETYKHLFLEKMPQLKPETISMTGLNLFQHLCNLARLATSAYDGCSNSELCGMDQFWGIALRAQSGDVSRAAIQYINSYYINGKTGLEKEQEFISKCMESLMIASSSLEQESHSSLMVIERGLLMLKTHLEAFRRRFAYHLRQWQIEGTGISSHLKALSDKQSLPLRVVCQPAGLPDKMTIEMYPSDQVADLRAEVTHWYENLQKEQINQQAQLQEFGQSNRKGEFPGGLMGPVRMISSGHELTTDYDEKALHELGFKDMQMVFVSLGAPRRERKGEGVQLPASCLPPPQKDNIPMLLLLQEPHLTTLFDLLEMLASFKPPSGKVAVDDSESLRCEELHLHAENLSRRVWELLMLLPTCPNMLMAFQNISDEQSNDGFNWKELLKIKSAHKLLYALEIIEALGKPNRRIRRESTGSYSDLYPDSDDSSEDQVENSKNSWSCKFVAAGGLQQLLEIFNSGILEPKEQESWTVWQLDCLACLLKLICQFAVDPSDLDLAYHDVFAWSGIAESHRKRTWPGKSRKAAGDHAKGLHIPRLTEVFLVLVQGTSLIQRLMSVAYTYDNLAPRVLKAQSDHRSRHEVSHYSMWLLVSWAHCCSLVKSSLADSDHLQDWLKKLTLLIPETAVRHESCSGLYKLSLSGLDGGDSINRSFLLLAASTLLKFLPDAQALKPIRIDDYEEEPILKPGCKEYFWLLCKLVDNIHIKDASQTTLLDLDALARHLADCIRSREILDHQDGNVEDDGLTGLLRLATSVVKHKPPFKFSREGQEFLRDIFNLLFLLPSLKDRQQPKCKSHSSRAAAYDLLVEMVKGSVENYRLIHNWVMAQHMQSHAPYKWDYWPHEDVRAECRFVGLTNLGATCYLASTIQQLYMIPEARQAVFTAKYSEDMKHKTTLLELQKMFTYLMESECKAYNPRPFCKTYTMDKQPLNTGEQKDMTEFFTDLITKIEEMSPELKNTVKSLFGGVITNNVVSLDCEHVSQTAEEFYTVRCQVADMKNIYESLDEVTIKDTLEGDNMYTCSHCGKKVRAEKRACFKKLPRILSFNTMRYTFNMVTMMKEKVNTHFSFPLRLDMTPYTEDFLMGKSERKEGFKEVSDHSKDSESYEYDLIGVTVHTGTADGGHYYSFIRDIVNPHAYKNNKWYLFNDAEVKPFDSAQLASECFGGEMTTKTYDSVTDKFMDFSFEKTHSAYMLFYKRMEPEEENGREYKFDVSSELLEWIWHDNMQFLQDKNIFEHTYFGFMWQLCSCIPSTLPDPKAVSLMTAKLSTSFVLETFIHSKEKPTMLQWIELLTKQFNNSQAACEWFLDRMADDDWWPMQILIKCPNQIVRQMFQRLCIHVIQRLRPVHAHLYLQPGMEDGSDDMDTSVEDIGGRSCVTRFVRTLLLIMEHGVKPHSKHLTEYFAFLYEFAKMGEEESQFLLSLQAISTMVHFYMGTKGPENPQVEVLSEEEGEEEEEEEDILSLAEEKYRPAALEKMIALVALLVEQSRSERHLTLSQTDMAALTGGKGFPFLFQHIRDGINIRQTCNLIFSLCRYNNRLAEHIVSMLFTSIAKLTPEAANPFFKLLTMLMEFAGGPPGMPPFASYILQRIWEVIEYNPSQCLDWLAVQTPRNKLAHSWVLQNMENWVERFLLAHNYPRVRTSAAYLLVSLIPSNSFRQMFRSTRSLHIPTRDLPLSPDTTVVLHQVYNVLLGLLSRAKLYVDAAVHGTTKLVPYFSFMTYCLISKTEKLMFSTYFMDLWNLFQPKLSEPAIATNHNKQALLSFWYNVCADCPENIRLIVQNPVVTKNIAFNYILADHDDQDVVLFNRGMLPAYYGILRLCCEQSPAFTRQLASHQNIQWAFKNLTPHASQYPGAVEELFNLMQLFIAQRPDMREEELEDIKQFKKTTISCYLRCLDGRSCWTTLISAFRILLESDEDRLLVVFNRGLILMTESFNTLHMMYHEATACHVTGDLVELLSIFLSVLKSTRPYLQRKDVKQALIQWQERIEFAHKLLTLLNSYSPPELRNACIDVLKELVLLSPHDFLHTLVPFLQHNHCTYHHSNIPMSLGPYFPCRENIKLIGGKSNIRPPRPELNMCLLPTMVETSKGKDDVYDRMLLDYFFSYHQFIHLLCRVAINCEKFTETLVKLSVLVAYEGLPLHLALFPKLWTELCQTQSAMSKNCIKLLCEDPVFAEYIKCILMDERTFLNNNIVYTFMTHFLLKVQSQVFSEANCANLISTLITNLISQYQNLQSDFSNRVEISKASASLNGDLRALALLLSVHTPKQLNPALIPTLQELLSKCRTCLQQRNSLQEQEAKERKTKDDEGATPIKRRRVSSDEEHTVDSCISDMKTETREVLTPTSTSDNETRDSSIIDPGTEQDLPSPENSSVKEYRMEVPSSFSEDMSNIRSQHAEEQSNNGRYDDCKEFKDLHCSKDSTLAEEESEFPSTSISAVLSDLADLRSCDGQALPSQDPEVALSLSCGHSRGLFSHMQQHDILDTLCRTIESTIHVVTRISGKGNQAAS
Summary of the method: (§1)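 Values give the average log2 ratio of fragment to vehicle, assessed by unpaired t-test on global-median-normalised Spectronaut label-free quantities. Proteins needed ≥2 unique peptides. HEK293T lysate (495 µg per sample) was treated in triplicate with fragment at 200 µM or vehicle for 3 h and then with Biotin-Ahx-Ub-VS at 0.5 µM final for 1 h. Labelled DUBs were NeutrAvidin-enriched, digested and run by diaPASEF LC-MS/MS.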

USP36 = biological target: T1, USP36 (UniProt Q9P275)
T1 sequence (whole entry): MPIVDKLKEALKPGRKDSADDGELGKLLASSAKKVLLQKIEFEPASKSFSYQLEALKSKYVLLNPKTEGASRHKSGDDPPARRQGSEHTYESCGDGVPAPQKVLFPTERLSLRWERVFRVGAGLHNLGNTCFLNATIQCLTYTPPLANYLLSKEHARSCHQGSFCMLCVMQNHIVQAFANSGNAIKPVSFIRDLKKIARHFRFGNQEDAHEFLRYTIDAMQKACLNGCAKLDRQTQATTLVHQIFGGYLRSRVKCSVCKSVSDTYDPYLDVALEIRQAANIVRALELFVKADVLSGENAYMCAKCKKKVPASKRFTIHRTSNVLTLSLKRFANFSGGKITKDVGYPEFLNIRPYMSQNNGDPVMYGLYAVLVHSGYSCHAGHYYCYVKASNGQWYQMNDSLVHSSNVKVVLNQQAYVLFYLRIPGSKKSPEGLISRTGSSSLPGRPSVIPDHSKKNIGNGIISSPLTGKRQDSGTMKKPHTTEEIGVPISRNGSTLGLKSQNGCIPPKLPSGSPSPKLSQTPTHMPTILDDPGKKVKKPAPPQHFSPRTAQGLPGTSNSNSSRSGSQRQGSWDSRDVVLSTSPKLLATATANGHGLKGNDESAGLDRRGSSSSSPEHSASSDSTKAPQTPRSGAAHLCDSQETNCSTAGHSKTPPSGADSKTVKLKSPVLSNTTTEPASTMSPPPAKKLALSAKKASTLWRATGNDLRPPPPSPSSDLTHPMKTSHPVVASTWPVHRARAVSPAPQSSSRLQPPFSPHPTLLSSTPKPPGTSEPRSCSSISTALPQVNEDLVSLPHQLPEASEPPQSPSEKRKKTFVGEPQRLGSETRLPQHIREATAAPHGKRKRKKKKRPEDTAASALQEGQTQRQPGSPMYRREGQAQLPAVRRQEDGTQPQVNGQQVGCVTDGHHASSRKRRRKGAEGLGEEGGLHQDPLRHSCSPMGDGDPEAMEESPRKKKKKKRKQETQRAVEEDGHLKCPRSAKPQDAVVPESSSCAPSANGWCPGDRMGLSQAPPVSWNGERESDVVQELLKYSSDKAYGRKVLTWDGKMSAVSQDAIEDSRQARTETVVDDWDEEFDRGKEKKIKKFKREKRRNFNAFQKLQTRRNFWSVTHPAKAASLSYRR
Summary of the method: as §1

USP38 = biological target: T2, USP38 (UniProt Q8NB14)
T2 sequence (whole entry): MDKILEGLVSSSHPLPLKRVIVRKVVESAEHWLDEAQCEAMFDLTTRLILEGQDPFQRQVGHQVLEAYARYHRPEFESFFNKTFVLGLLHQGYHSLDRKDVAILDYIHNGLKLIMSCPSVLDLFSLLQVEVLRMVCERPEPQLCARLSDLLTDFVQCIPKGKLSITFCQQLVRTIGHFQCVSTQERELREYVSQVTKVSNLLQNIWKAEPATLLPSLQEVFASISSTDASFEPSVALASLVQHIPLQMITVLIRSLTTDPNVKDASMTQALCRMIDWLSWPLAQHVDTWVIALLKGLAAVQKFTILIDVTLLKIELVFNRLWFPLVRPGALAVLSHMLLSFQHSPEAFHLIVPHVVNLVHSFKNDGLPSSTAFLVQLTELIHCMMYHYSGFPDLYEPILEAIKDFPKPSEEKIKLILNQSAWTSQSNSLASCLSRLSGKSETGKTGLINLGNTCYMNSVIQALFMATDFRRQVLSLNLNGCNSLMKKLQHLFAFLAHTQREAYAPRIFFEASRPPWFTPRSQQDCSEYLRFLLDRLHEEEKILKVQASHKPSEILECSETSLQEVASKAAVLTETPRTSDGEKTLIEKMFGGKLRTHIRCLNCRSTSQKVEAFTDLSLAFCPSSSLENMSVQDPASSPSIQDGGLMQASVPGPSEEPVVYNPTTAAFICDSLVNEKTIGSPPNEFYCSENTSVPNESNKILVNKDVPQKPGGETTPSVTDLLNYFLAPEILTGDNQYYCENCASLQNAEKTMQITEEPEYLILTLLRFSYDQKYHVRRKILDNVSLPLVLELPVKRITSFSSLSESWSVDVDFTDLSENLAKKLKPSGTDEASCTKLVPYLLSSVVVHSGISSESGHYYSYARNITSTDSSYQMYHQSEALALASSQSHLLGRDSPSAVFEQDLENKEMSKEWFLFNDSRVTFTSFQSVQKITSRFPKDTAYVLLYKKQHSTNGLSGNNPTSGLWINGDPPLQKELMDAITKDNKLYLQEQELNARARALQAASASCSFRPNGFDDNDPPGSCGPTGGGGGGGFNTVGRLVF
Summary of the method: as §1

USP39 = biological target: T3, USP39 (UniProt Q53GS9)
T3 sequence (whole entry): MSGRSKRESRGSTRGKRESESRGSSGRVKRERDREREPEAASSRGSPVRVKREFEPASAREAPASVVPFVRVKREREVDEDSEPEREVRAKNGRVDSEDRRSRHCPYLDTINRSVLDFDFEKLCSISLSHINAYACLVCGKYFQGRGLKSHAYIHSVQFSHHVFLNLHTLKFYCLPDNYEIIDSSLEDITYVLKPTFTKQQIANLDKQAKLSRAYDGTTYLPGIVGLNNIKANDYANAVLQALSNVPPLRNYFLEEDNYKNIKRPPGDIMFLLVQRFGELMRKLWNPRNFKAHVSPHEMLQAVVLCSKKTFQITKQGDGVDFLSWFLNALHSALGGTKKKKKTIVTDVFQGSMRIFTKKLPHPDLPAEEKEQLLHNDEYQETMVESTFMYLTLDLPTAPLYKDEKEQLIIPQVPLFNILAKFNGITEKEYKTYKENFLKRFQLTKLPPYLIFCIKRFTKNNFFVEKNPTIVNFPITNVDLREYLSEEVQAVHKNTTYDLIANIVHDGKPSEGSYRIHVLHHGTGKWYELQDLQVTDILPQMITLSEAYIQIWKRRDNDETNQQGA
Summary of the method: as §1

USP4 = biological target: T4, USP4 (UniProt Q13107)
T4 sequence (whole entry): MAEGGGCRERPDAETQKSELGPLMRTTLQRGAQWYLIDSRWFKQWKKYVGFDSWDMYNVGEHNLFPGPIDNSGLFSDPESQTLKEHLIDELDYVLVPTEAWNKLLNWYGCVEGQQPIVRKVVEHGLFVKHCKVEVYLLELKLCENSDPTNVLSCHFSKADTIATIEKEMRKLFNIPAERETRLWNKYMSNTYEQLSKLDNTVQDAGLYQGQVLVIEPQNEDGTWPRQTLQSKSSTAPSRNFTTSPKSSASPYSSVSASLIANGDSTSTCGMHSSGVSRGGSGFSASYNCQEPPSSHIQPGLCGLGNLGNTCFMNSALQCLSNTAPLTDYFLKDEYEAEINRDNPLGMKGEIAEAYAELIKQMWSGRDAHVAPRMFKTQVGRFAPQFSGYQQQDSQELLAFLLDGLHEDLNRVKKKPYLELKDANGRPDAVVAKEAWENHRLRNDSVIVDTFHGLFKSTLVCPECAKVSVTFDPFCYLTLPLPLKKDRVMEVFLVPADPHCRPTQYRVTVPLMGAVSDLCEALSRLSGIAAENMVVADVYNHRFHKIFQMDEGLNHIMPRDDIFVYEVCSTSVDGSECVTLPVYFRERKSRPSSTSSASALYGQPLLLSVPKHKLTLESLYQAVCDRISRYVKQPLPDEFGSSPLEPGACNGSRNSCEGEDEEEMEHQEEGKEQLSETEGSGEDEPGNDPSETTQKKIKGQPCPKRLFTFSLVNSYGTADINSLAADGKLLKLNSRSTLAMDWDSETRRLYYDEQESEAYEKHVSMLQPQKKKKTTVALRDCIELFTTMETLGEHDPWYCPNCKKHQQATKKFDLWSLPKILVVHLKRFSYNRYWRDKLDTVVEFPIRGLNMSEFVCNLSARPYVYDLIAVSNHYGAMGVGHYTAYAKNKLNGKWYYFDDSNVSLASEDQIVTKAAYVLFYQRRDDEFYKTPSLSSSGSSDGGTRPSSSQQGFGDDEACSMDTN
Summary of the method: as §1

Measured: log2 ratio of Biotin-Ahx-Ub-VS probe labelling

Cc1nc(CN2CCN(C(=O)CCl)CC2)cs1
inactive: USP34 0.0453 | USP36 -0.0366 | USP38 -0.217 | USP39 -0.381 | USP4 -0.261
